NadD block – NadD (S. aureus) enzyme inhibition; purified NadD enzyme, colorimetric absorbance read-out; inhibition, % at 20 µM; actives 0.78% (n = 360,000); in the data active means inhibition above about 26%
aDG glyco act – alpha-DG glycosylation activation. activation, % at 10 µM. Pro5-aDG cells, alpha-DG glycosylation AlphaScreen (IIH6); 0% Pro5, 100% B10-LARGE cell signal. actives 0.22% (n = 360,000);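 active means activation of at least 8% versus controls, or a plate z-score of at least 8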;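 further: Pro5 are CHO cells carrying HIG-tagged alpha-DG that lacks glycosylation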
TAG inh – inhibitors of triacylglycerol accumulation | H9c2 cells, Nile Red lipid (TAG) fluorescence; cells loaded with 200 µM oleic acid | inhibition, % at 12.5 µM | actives 0.66% (n = 230,000) | AID 651582;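 active means pattern-corrected inhibition of lipid staining of at least 50% with the nuclear-stain viability signal not falling by more than 50%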;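 further: 0% = DMSO wells and 100% = triacsin C control wells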
MPTP inh – inhibitors of mitochondrial permeability transition pore | isolated mouse mitochondria, Ca2+ swelling absorbance, 30 min | AID 602449 | inhibition, % at 10 µM | actives 1.4% (n = 360,000);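 active means inhibition of 50% or more, scaled per plate between neutral and stimulator controls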;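 further: 0% = DMSO wells given calcium and 100% = 1 mM EGTA wells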
aDG glyco conf – confirmation of alpha dystroglycan glycosylation activators; Pro5-aDG cells, alpha-DG glycosylation, IIH6 AlphaLISA; scaled to LARGE-overexpressing B10 cells as 100%; actives 17% (n = 600); activation, % at 10 µM (by protocol); shares compounds with aDG glyco act;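 active means activation of at least 7% in one or more replicates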;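 further: cells exposed to compound for two days before detection; 0% = DMSO-treated Pro5 cells and 100% = DMSO-treated B10-LARGE cells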
* = called active by the depositor; x = no result given. Rows were chosen to be rich in hits. Some 2.7% of all compounds tested hit in one or more screens of this group.

SMILES	NadD block	aDG glyco act	TAG inh	MPTP inh	aDG glyco conf
CNC(=O)COc1ncnc2sccc12	5	0	-5	0	x
CC(C)c1csc(CN2CCCC(CNC(=O)c3cccc4ccccc34)C2)n1 (configuration not stated)	-6	0	1	0	x
CCOC(=O)c1cnc(-n2nc(C)cc2C)nc1Nc1ccc(C)cc1	18	6.5*	x	3	2
CCCC(=O)NC(Nc1cccc(C(F)(F)F)c1)C(Cl)(Cl)Cl (configuration not stated)	-9	0	13	7	x
COC1=CC(=O)OC(c2cccc([N+](=O)[O-])c2)C1 (configuration not stated)	x	0	x	-2	x
CCc1ccccc1NC(=O)COC(=O)c1c(C)nsc1NC	1	4.0*	-38	7	0
COc1cc(C(=O)C(=O)N2CCC(Cc3ccccc3)CC2)cc2ccccc12	x	10*	x	-1	0
O=C(/C=C/c1ccc(Cl)cc1)Nc1ccc(N2CCOCC2)cc1	-3	0	4	2	x
OCCNc1nc2nonc2nc1NCCO	-2	0	x	1	x
Cc1nc(C)c(C(=O)OCC(=O)NCCc2ccc(F)cc2)s1	-4	0	-4	-1	x
COc1cccc(C(=O)Cn2c(=N)n(C)c3ccccc32)c1	-3	7.5*	x	0	5.1*
O=C1CC(c2ccccc2)n2nc(NC(=O)C3CCCO3)nc2N1 (configuration not stated)	5	3.1*	x	3	0
COc1ccc([N+](=O)[O-])cc1NC(=O)C(C)c1ccccc1 (configuration not stated)	-6	0	x	1	x
Cc1csc(N2CCCC2c2nc3cc(Cl)c(N4CCCCC4)cc3n2CCCO)n1 (configuration not stated)	3	0	8	-2	x
O=C(NC1CCCC1)C(c1ccccn1)N(Cc1ccc(F)cc1)C(=O)c1csnn1 (configuration not stated)	-2	0	x	1	x
O=C(COCC(=O)Nc1cccc(C(F)(F)F)c1)Nc1cccc(C(F)(F)F)c1	-8	0	x	14	x
COc1cc(OC)cc(C(=O)Nc2cccc(N3CCCC3)c2)c1	19	3.7*	x	0	2
O=C1C(=O)N(CCS(=O)(=O)c2ccccc2)c2ccc(F)cc21	2	7.6*	x	0	5.4*
N=c1c2c(ncn1CCCO)Oc1c(ccc3ccccc13)C2c1ccccc1 (configuration not stated)	-8	3.1*	28	-3	4.7*
O=C(Nc1ccccc1N1CCCC1)c1cc(Cl)ccc1Cl	0	0	x	1	x
COC(=O)[C@H](Cc1ccccc1)NC(=O)Cn1cnc(C(=O)Nc2ccc(C)c(C)c2)n1	-4	0	15	0	x
COc1ccc(CN2C(=O)CN(S(C)(=O)=O)CC2(C)C(=O)Nc2c(C)cccc2C)cc1 (configuration not stated)	x	0	x	0	x
CC1CCCC(C)N1C(=O)CSc1nnnn1Cc1ccccc1 (configuration not stated)	-6	5.6*	-5	0	-1
O=C1C2CCC(C2)C1CN1CCOCC1 (configuration not stated)	1	13*	0	-3	-1
COc1ccccc1CN1CC(C(=O)NCC2(O)CCCCC2)CCC1=O (configuration not stated)	1	0	9	-1	x
SMILES	NadD block	aDG glyco act	TAG inh	MPTP inh	aDG glyco conf
Cc1nn(C)cc1C(=O)Nc1ccc2c(c1)OCCO2	3	0	x	-1	x
CC(N=C1NS(=O)(=O)c2ccccc21)C(=O)NCCCc1ccccc1 (configuration not stated)	-2	0	3	2	x
O=C(CCN1C(=O)COc2ccccc21)NCCCN1CCCC1	-2	6.4*	x	0	2
CCc1ccc(NC(=S)NC2CC3CCCC(C2)N3Cc2cccs2)cc1 (configuration not stated)	1	4.0*	x	16	2
COc1ccc(Br)c(C(=O)N(C)CC(=O)Nc2ccc(N3CCOCC3)cc2)c1	-7	0	-14	0	x
CC1=C(C(=O)N(C(C)C)C(C)C)CC(CC(=O)NCCCN(C)C)C(=O)N1CCCN1CCCC1=O (configuration not stated)	1	0	x	-1	x
O=C(COc1ccccc1Br)NCCC1=CCCCC1	-2	3.6*	3	0	-1
O=C(CCN1CCN(CCO)CC1)Nc1ccc(OCc2ccccc2)cc1	1	0	x	1	x
CCn1c2c(c(=N)c3ccccc31)CCC2	2	3.4*	-15	2	0
COC(=O)c1cccc(NC(=O)CN2C(=O)c3ccccc3C2=O)c1	-6	1.3*	x	0	1
COc1ccc(S(=O)(=O)Nc2ccc3cn[nH]c3c2)cc1C	1	1	-2	0	x
O=C(O)CSc1nnc(-c2ccccc2O)n1Cc1ccccc1	3	83*	-7	0	0
CC(C)Cc1cc(CN2CCC(CO)(Cc3cccc(C(F)(F)F)c3)CC2)[nH]n1	-1	10*	1	4	4
CCCCCCOc1ccc(/C(C)=N/NC2=NCCN2)cc1[N+](=O)[O-]	5	-1	x	-1	x
COC(=O)C1CCN(C2CN(Cc3ccc(F)cc3)S(=O)(=O)C2)CC1 (configuration not stated)	-7	0	x	-1	x
CCOc1ccc2nc(NC(=O)CSC3=NCCS3)sc2c1	-2	3.4*	x	-1	-1
C[C@@H]1CN([C@H](C)CO)C(=O)CCCn2nncc2CO[C@@H]1CN(C)C(=O)CCC(F)(F)F	3	7.3*	21	0	0
Cc1cc(-c2csc(NC(=O)c3ccc(S(=O)(=O)N(C)C)cc3)n2)c(C)n1-c1ccccc1	40*	9.4*	x	-2	-1
O=C(Nc1ccncc1)Nc1cccc(Cl)c1Cl	-8	1	7	5	x
CCCCn1c(-c2ccccc2)cnc1SCC(=O)NCCc1ccc(OC)c(OC)c1	3	0	x	0	x
c1ccc2c(c1)OCC(CNCC1COc3ccccc3O1)O2 (configuration not stated)	-5	0	x	0	x
O=C1NC(Cc2ccccc2)c2nc3ccc(Cl)cc3c(=O)n2-c2cc3ccccc3cc21 (configuration not stated)	17	0	22	-2	x
CCC1CCCN1Cn1cnc2c([nH]c3ccccc32)c1=O (configuration not stated)	-4	0	-5	1	x
OC[C@@H]1CN(Cc2ccc(-c3ccccc3)cc2)C[C@H](n2cnc3c(NC4CCC4)ncnc32)O1	-3	7.6*	16	3	2
COc1ccccc1CCNCc1ccc(OC)c(OCc2ccccc2)c1	-3	5.6*	x	12	2
